Compounds with a hit are over-represented: about 2.3% of the library has one in this group of screens.
M1 PAM parental = M1 PAM counterscreen hit in parental CHO-K1 cells; ATP EC20, Fluo-8 calcium fluorescence; 0% at ATP EC20, 100% at ATP max; AID 602247; activation, % at 3 µM; 0.02% of 360,000 active;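 active = activation above the run cutoff, the mean activation of all test compounds plus 3 SD, cut at about 40% in these data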;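 also: peak over basal fluorescence ratio in a 140 s read after ATP addition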
CHRM1 agonist = agonists of human M1 muscarinic receptor. CHO-K1 hM1, Fluo-8 calcium fluorescence, agonist mode; 0% DMSO, 100% acetylcholine EC100. activation, % at 3 µM. 0.33% of 360,000 active. AID 588814;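 active = activation above the run's mean compound activation plus 3 SD, cut at about 16% in these data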;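 also: peak over basal fluorescence ratio within a 140 s kinetic read after compound addition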
Target sequence (P11229 whole entry, looked up): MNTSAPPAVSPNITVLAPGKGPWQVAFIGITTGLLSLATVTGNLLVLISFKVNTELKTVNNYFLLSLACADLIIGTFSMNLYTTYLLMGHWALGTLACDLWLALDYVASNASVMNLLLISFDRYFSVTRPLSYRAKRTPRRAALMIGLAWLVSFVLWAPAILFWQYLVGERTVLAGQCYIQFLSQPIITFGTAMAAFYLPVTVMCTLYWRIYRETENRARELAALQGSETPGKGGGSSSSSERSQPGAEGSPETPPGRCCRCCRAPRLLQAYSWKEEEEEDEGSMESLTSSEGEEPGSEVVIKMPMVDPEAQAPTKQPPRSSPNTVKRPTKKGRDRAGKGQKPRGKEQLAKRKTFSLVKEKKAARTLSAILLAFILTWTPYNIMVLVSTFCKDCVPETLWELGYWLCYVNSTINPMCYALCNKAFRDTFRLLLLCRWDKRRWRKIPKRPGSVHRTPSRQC
M1 PAM = human CHRM1 positive allosteric modulation; CHO-K1 hM1, Fluo-8 calcium fluorescence, ACh EC20; 0% = ACh EC20, 100% = maximal ACh; AID 588819; 0.088% of 360,000 active; P11229; activation, % at 3 µM; in the data active = activation above about 19%, passing the limit was not always enough
CHO-K1 Ca ag = counter-screen for M1 agonists: effect in parental CHO-K1 cells. Fluo-8 calcium fluorescence; scaled to maximal ATP response, vehicle zero. activation, % at 3 µM. 0.48% of 360,000 active; in the data active = activation above about 15%;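 also: untransfected CHO-K1 host cells lacking M1 receptor as counterscreen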
CHO-K1 Ca antag = M1 antagonist counterscreen hit in parental CHO-K1 cells; ATP-induced calcium, Fluo-8 fluorescence; inhibition, % at 3 µM; AID 602250; 0.6% of 360,000 active;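 active = inhibition above a per-plate cutoff, the plate's mean sample inhibition plus 3 SD, cut at about 24% in these data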;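 also: 0% = DMSO plus EC80 ATP and 100% = DMSO alone without ATP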
CHRM1 antagonist = antagonists of human M1 muscarinic receptor. inhibition, % at 3 µM. P11229. CHO-K1 hM1, Fluo-8 calcium fluorescence, ACh EC80 antagonist. 1.3% of 360,000 active;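 active = percent inhibition above its own plate's cutoff, namely the mean of that plate's compound wells plus 3 SD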;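 also: peak over basal fluorescence ratio during 140 s after agonist addition; 0% = ACh EC80 plus DMSO and 100% = DMSO alone without agonist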
* marks the source's active call; other numbers are inactive results; / = no result given.

SMILES	M1 PAM parental	CHRM1 agonist	M1 PAM	CHO-K1 Ca ag	CHO-K1 Ca antag	CHRM1 antagonist
Fc1ccccc1-c1csc(=Nc2cccnc2)n1CCCn1ccnc1	18.4	-11.1	-26.9	2.3	-3.7	30.4*
Cc1nn(C)cc1CN(C)C(=O)c1cc(-c2ccccc2)nc2ccc(Br)cc12	-4.5	-1.1	-6.8	7.3	-2.7	34.3*
Cc1ccc(CC(=O)Nc2ccc(S(=O)(=O)Nc3nccc(C)n3)cc2)cc1	5.4	-0.1	6.1	-0.6	-8.8	-8.0
O=C1NC(=S)S/C1=C\C=C\c1ccc([N+](=O)[O-])o1	1.7	17.5*	-4.9	25.9*	43.6*	55.3*
COc1ccc(CNC(=O)Cc2nn(C)c(=O)c3ccccc23)cc1	-5.7	3.7	-11.3	11.2	23.9*	25.6
O=C(NCc1ccccc1)c1ccc(NC(=O)C2CCC2)cc1	-2.2	-3.1	7.7	0.0	18.4	-13.1
O=C(NCc1nc(-c2ccc(C(F)(F)F)cc2)no1)Nc1cc(Cl)cc(Cl)c1	-3.1	2.2	-0.9	6.6	35.0*	13.3
S=C(Nc1ccc2nsnc2c1)NC1CCCCC1	0.2	-3.0	-10.4	4.3	-10.8	5.1
CCOc1ccc(C(C)=O)cc1Cn1c(=O)oc2ccccc21	9.9	-4.4	6.9	5.7	-5.3	-1.6
CC(C)(C)OC(=O)NCCCC[C@H](NC(=O)c1nc[nH]c1C(=O)N[C@@H](CCCCNC(=O)OC(C)(C)C)C(=O)OC(C)(C)C)C(=O)OC(C)(C)C	16.7	-2.5	-5.4	0.9	-19.4	17.0
Cc1c(CCOC(=O)CC23CC4CC(CC(C4)C2)C3)sc[n+]1Cc1ccccc1	15.8	-5.0	-21.8	2.3	1.1	98.9*
CCN(CC)CCNC(=O)c1ccc(NC(=O)Cc2ccccc2F)cc1	4.3	-15.4	-9.3	0.1	2.6	4.3
CCN(CC)C(=O)c1ncn2c1C(=O)N(C)CC2	-7.9	-3.7	-3.0	0.4	27.3*	6.8
CCOC(=O)c1oc2ccc(CNC3CCCCC3)c(Cl)c2c1C	-0.2	-11.5	-36.2	1.1	-2.0	75.8*
Fc1ccc(OCCOCCN2CCCC2)cc1	-0.2	-5.9	0.3	0.8	-2.4	-5.1
O=C1NC(c2ccccc2)CCO1 (stereo not drawn)	14.1	3.2	29.3*	0.3	-17.5	-23.3
Cc1cc(Cl)c(OCCOCCN2CCC(C)CC2)c(Br)c1	-12.9	-10.3	-24.3	0.4	14.5	55.1*
COc1cccc(CN(C)CC(=O)Nc2ccccc2C(C)C)c1	10.1	-4.5	0.9	0.0	-10.0	1.8
O=C(COC(=O)CNC(=O)c1ccccc1)NCCc1ccccc1	12.1	-3.1	10.8	0.8	-6.9	-7.6
COc1cccc(OC)c1OCCCN1CCC(Cc2ccccc2)CC1	-16.5	-5.3	-24.1	5.5	13.0	45.3*
COC(=O)C1=CN(C2CC2)C=C(C(=O)OC)C1c1ccc(C(=O)OC)cc1	3.8	-6.6	-25.5	0.2	4.1	34.2*
CN(C)c1ccc(O)c2c1CC1CC3[C@@H](N(C)C)C(=O)C(C(N)=O)=C(O)[C@]3(O)C(=O)C1=C2O (stereo partly drawn)	-4.0	-1.0	8.0	-0.2	11.5	-27.6
COc1ccc(CSc2nc(C)cc(=O)[nH]2)cc1Br	18.2	-2.8	4.3	18.7*	-2.7	-7.4
CN(C)Cc1cc(C(C)(C)c2ccccc2)ccc1O	7.2	-5.5	-27.2	2.9	-2.8	43.1*
CCCN(CC#CC(O)(c1ccccc1)c1cccnc1)CCC (stereo not drawn)	8.8	-5.9	-9.9	0.2	-16.9	14.1
COc1cccc(N2CC(C(=O)Nc3nnc(SCc4ccccn4)s3)CC2=O)c1 (stereo not drawn)	24.7	-2.2	-5.3	1.6	-13.9	10.9
CC(=O)N1CCN(Cc2nc3cc(NC(=O)c4ccccc4)ccc3n2C)CC1	-3.0	-1.2	-5.1	0.5	8.9	-5.2
